The sequences below were run against L1TD1 (assay: pooled miR-30 sensor sort-seq; sequence = guide strand). Conditions: shRNA.

| Sequence | sensor-assay potency score (higher = more potent) |
| --- | --- |
| TATTTCTCCAGCTCTATGCTTT | -0.459 |
| ATCATTACTATTGTATTCGTTA | -0.576 |
| TCTTTCTTCAAGTATGTCCATT | -0.922 |
| TTAAATCTAATACCGGAGCTAT | -1.12 |
| TTGGATGTTAGTTCTTCTGTGT | 0.173 |
| TTGATCTTCTAGACTGTCTATT | -0.179 |
| TACTTCTCAAGTTTTCTTCTGT | 0.707 |
| TTTGATCTTCTAGACTGTCTAT | -0.16 |
| TTCTTTGACAAATTCATCCTCT | 0.858 |
| ATTTGCTGAAACTCTGTCCTAC | 0.491 |

These sequences were tested against LAMA2 in the same assay as above. Conditions: shRNA.

| Sequence | sensor-assay potency score (higher = more potent) |
| --- | --- |
| TTACATAATAGGCCTGTCCAGT | -0.57 |
| TTACATATCAGACAGGAGCCAG | -0.545 |
| TAAATGTCAACTGTCCTCCTAC | 0.301 |
| TTGATTGCAGATTCGACACTGC | 0.517 |
| TTGAGTTTATCTATTAGCCGGT | 0.45 |
| TAGTTTATTGTAATTCTTCTTC | -0.313 |
| TTAAGTAACAATACATTAGTAT | -0.0119 |
| TATCCAAGAAGTCTTCTCGGGT | -0.905 |
| TTTGTGAGCAAACATCATCAAG | -1.56 |
| TTTGAGTTTATCTATTAGCCGG | -0.671 |
| TTTATTGTAATTCTTCTTCAGG | -0.611 |
| TACATCTTTAGCTGTGTCGTTG | -0.19 |

These sequences were tested against LAMB3 in the same assay as above. Conditions: shRNA.

| Sequence | sensor-assay potency score (higher = more potent) |
| --- | --- |
| TTTGCATCTAGGATCCGGGAGG | -1.03 |
| TAGGTCACAGCGCTCTCCCTGC | -0.878 |
| TATTTTTTCAAACTGCTCCCTC | 0.433 |
| TTATTCTCTCAAATCCCTCTTG | -0.105 |
| TCTTGAAGCTGGAATCTCCTGT | 0.664 |
| TCTTCTGCAGAACAGTAGCTGA | -1.16 |
| TTCTGCAGAACAGTAGCTGAGT | -0.497 |
| TTACTAGCTACACACCAGGGGT | -0.82 |
| TAGGCTGTGCTCAGCATCCGGA | -0.616 |
| TTTTTTGACTTTGAGTTGCTGG | 0.33 |
| TCTGACATCTTCCTCCATCTGG | -0.297 |
| TTTGACTTTGAGTTGCTGGAAT | -0.395 |

These sequences were tested against LAMB4 in the same assay as above. Conditions: shRNA.

| Sequence | sensor-assay potency score (higher = more potent) |
| --- | --- |
| TTAGCTGTTTAACTTTTCCTAA | -0.989 |
| TAGTCCTGTAGTGCTTGTCTTA | -1.22 |
| TTTAGCTGCATGATTTGTCTTC | -0.0764 |
| TTCAACACAGTTGTGAAGCTGA | 0.732 |
| TTTGTCTTCTAACAGAGTCATG | -1.42 |
| TTCACTTATACTTTCGATCTGA | 0.249 |

Reference: the OligoGym collection
